The assay can be described thus: EMT-state selective cytotoxicity in co-culture – imaging, PC-3E GFP, TEM4-18 mCherry, primary screen (AID 1345086).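 Also: cells exposed to compound for 72 h before imaging.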 The settings on record: PC-3E GFP / TEM4-18 mCherry co-culture, imaging cell counts; measured here: epithelial PC-3E GFP cell survival; at 1 µM.
For the molecule `COc1cc2c(cc1OC)Cc1cc(OC)c(OC)cc1Cc1cc(OC)c(OC)cc1C2`, the normalised cell number came to 1.01. `CC1(C)C[C@H]2[C@@]1(O)[C@@H](O)C[C@]1(C)[C@H](O)C=C[C@]21CO` returned a normalised cell number of 1.19. On to `C/C=C/C1=CC(=O)[C@H](O)[C@H]1O`, for which the normalised cell number was 1.04.

In turn, `C[C@@H]1O[C@@H](O[C@H]2[C@@H](Oc3cc(O)c4c(c3)O[C@H](c3ccc(O)cc3)CC4=O)O[C@H](CO)[C@@H](O)[C@@H]2O)[C@H](O)[C@H](O)[C@H]1O` returned a normalised cell number of 0.94. Turning to `CC(=O)OC1CC(C)OC(=O)CCC(O)CC1=O` (configuration not stated), the normalised cell number came to 0.98. Regarding `C[C@H]1[C@H](C)CC[C@]2(C(=O)O)CC[C@]3(C)C(=CCC4[C@@]5(C)C[C@@H](O)[C@H](O)[C@@](C)(CO)C5[C@H](O)C[C@]43C)[C@H]12` (some centres not stated), the normalised cell number was 0.92. Under `O=S(=O)([O-])OC[C@H]1O[C@@](COS(=O)(=O)[O-])(O[C@H]2O[C@H](COS(=O)(=O)[O-])[C@@H](OS(=O)(=O)[O-])[C@H](OS(=O)(=O)[O-])[C@H]2OS(=O)(=O)[O-])[C@@H](OS(=O)(=O)[O-])[C@@H]1OS(=O)(=O)[O-].[Al+3].[Na+].[Na+].[O-2].[O-2].[OH-]` stands 1.15; under `CC(C)=CCC/C(C)=C\CC1=C(C)C(=O)c2ccccc2C1=O`, 1.11. Take `COC(=O)CNC(=O)c1ccc([C@H](O)c2ccccc2)cn1`: the normalised cell number was 1. With `CC(C)c1c(O)ccc2c1CCC1C(C)(C)CCC[C@]21C` (some centres not stated), the normalised cell number was 1.08. On to `CN(C)c1cccc2c(S(N)(=O)=O)cccc12`, for which the normalised cell number was 1.15.

`COc1cc(OC)c2c(=O)c(OC)c(-c3ccccc3)oc2c1` came in with a normalised cell number of 1.32. Consider `Cc1cccc(CN2CCN(C(c3ccccc3)c3ccc(Cl)c(C)c3)CC2)c1` (configuration not stated), for which the normalised cell number stood at 1.23. `O=C1CC[C@]23/C=C/C(=O)NCCCCNCCCNC(=O)/C=C/c4ccc(c2c4)O[C@@H]3C1` displayed a normalised cell number of 1.1.

In turn, `Nc1ccc2ccccc2c1S(=O)(=O)O` showed a normalised cell number of 1.03.

As for `O=C(N[C@@H](Cc1ccc(O)cc1)C(=O)O)OCc1ccccc1`, the normalised cell number is 1.09.

On to `CC(=O)OC[C@@]1(O)C[C@@]23CCC4c5ccoc5CC[C@]4(C)C2CC[C@@H]1C3` (some centres not stated), for which the normalised cell number was 0.89.

`COc1c(N2CC[C@@H](CN)C2)c(F)cc2c(=O)c(C(=O)NO)cn(C3CC3)c12` yielded a normalised cell number of 1.04.

As to `O=C[C@H](O)[C@@H](O)[C@H](O)CO`, the normalised cell number is 0.97. The molecule `COC1=CC(=O)C[C@@H](C)[C@]12Cc1c(Cl)c(OC)cc(OC)c1C2=O` gave a normalised cell number of 1.33. Under `O=c1cc(-c2ccccc2)oc2cc(O)ccc12` stands 1.2; under `C=CC(C)(C)c1cccc2[nH]c3c(c12)C[C@@H]1CC[C@@]2(O)C4=CC(=O)[C@@H]5O[C@@]4(CC[C@]2(C)[C@@]31C)CC5(C)C`, 1.11; under `OC[C@H]1O[C@H](OC[C@H]2O[C@@H](O)[C@H](O)[C@@H](O)[C@@H]2O)[C@H](O)[C@@H](O)[C@H]1O`, 0.99. Under `Cc1c(O)c(O)cc2oc3cc(O)cc(O)c3c(=O)c12` stands 1.06; under `OCC1O[C@H](O[C@H]2OC(CO)[C@@H](O)[C@@H](O)C2O)C(O)[C@H](O)[C@@H]1O` (some centres not stated), 1.01. Under `C[C@H]1C[C@H](O)[C@H]2[C@@H](C=C[C@@](C)(O)[C@]2(C)C(=O)CCO)C1` stands 0.32. Take `CC(C)CC1C(=O)OC(C(C)C)C(=O)N(C)C(C(C)C)C(=O)OC(C(C)C)C(=O)N(C)C(C(C)C)C(=O)OC(C(C)C)C(=O)N1C` (configuration not stated): the normalised cell number turned out to be 1.17. Under `COC(=O)[C@]12Oc3c(c(O)cc4c3C3C=C[C@]5(C4)C(=C(O)c4c(O)cc(C)cc4[C@@H]5OC(C)=O)C3=O)C(O)=C1C(=O)C=C[C@@H]2O` stands 0.87; under `OCc1cc(Br)ccc1Cl`, 1.07. Under `C[C@H](Oc1ccc(Oc2ccc3ncc(Cl)nc3c2)cc1)C(=O)O` stands 1.29. As for `NC(CSCSCC(N)C(=O)O)C(=O)O` (configuration not stated), the normalised cell number came to 0.91. On to `COc1cc([C@@]2(C)[C@@H]3[C@@H](C)CCC[C@@H]3C=C[C@@H]2C)oc(=O)c1C=O`, for which the normalised cell number was determined as 1.06. Under `CC[C@H](C)/C=C/C1=CC2=C(Cl)C(=O)[C@@]3(C)OC(=O)C(C(=O)[C@@H](C)[C@@H](C)O)=C3C2=CO1` stands 0.92. As to `CC[C@@H](C)CC(=O)N1C(=S)O[C@@H]2Cc3ccccc3[C@@H]21`, the normalised cell number was determined as 1.12. Molecule `CCN(Cc1cccc(S(=O)(=O)O)c1)c1cccc(C(=C2C=CC(=[N+](CC)Cc3cccc(S(=O)(=O)O)c3)C=C2)c2ccc(O)cc2S(=O)(=O)[O-])c1` had a normalised cell number of 1.26. `[N-]=[N+]=NC1[C@@H](O)C2OC(c3ccccc3)OCC2O[C@@H]1Sc1ccccc1` (some centres not stated) gave a normalised cell number of 0.95. Consider `O=C1NCC[C@@H]1Oc1ccc(Oc2cnc3ccc(Cl)cc3n2)cc1`, for which the normalised cell number came to 1.03.
